# Data reported in PubChem BioAssay (NCATS).
# Inconclusive results are not listed. Entries that show only a call come without a potency. Calls of active or inactive are those of the source. Calls follow the shape of the dose curve; as a rule, active = well fitted curve in the direction sought with a large enough effect; inconclusive = small, poorly fitted or top-dose-only effect, or another doubt; inactive = no such curve, though single readings can be large; an effect the other way counts as inactive or inconclusive.
# Columns and labels:
# [1] = target: N-terminal Xaa-Pro-Lys N-methyltransferase 1 (Homo sapiens) (UniProt Q9BV86); assay: qHTS Assay for Inhibitors of N-terminal methyltransferase 1 (NTMT1): LOPAC validation of the NTMT1 SAHH-coupled ThioGlo3 Assay (AID 1347143); conditions: recombinant NTMT1, SAHH-coupled ThioGlo3 fluorescence; series mostly up to 114 µM; also: nearly all actives have a fitted effect of over 70% in size; also: potency is read from the fitted curve at half-maximal effect
# N-terminal Xaa-Pro-Lys N-methyltransferase 1 (Homo sapiens), sequence (Q9BV86 whole entry, looked up): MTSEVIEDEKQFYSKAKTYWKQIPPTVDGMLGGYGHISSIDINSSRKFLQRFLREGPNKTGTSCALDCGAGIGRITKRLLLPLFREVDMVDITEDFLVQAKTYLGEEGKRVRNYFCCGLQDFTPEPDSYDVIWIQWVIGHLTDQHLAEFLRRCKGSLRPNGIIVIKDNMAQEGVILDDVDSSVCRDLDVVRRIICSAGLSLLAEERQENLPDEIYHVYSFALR
# Method in brief: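 Fluorescence read-out (excitation 340nm, emission 450nm) of SAH-derived thiol, measured via SAHH coupling and ThioGlo3, taken immediately and after a 30 min room-temperature reaction, then normalized to the background read. Enzyme: NTMT1 at 125nM; cofactor SAM 100uM in the added reagent.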
# [2] = tested on: Zika virus NS2B-NS3 protease (unlinked); assay: Optimization of GU AMC qHTS for Zika virus inhibitors: Unlinked NS2B-NS3 protease assay (AID 1347151); conditions: recombinant ZIKV NS2B-NS3 protease, fluorogenic AMC substrate; series mostly up to 52.5 µM; also: nearly all actives have a fitted effect of over 80% in size; also: potency is read from the fitted curve at half-maximal effect
# Method in brief: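 Percent inhibition is derived from the 15-min change in AMC fluorescence, normalized against no-inhibitor and no-enzyme controls, then fitted to a 4-parameter Hill curve. Aprotinin was the intraplate control.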
# [3] = tested on: Zika virus NS2B-NS3 protease; assay: Primary screen GU AMC qHTS for Zika virus inhibitors (AID 1347154); conditions: Zika NS2B-NS3 unlinked protease, AMC fluorogenic substrate; series mostly up to 54.1 µM; also: nearly all actives have a fitted effect of over 70% in size
# Method in brief: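 Unlinked Zika NS2B hydrophilic domain/NS3 protease domain noncovalent complex (25 nM final) in 10 mM Tris-HCl pH 8.0, 0.01% Tween 20, with AMC peptide substrate. Fluorescence (ex 340, em 450 nm) change over 15 min, room temperature; percent inhibition fitted to 4-parameter Hill equation.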
# [4] = tested on: Zika virus NS2B-NS3 protease (linked construct); assay: Confirmatory screen NINDS AMC qHTS for Zika virus inhibitors (AID 1347152); conditions: Purified linked NS2B-NS3, AMC substrate fluorescence; series mostly up to 56.6 µM; also: nearly all actives have a fitted effect of over 70% in size; also: potency is read from the fitted curve at half-maximal effect
# Method in brief: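 In this dose-response qHTS, AMC release from 10 microM Bz-Nle-KRR-AMC by 1 nM linked protease is measured over 15 minutes (about 20% conversion) at pH 8.0. Percent inhibition is fitted to a 4-parameter Hill curve.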
# [5] = tested on: Zika virus NS2B-NS3 protease (unlinked complex); assay: Confirmatory screen GU AMC qHTS for Zika virus inhibitors (AID 1347153); conditions: Recombinant NS2B-NS3 protease, AMC substrate fluorescence; series mostly up to 57.1 µM; also: nearly all actives have a fitted effect of over 70% in size
# Method in brief: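 Noncovalent NS2B hydrophilic domain/NS3 protease complex (25 nM) in 10 mM Tris-HCl pH 8.0, 0.01% Tween 20 was preincubated 15 min at room temperature with compounds. Then 10 µM AMC substrate (Km 18.3 µM) was added; fluorescence was read over 15 min and fitted to a 4-parameter Hill equation.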
# [6] = Confirmatory screen NINDS Rhodamine qHTS for Zika virus inhibitors (AID 1347161); conditions: purified enzyme assay, Rhodamine110 substrate fluorescence, 15 min; series mostly up to 114 µM; also: potency is read from the fitted curve at half-maximal effect; nearly all actives have a fitted effect of over 60% in size
# Method in brief: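 Rhodamine110-peptide cleavage (1.5 µM substrate) by 25 nM linked NS2B-NS3 enzyme at pH 8.0 (Tris, Tween 20), after 15 min RT preincubation with compounds; 15-min fluorescence change normalized to controls and Hill-fitted.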
# [7] = tested on: Zika virus NS2B-NS3 protease (linked); assay: 384 well plate NINDS AMC confirmatory qHTS for Zika virus inhibitors (AID 1347163); conditions: Recombinant NS2B-NS3 protease, Ac-VKTGKR-AMC fluorescence; also: potency is read from the fitted curve at half-maximal effect; nearly all actives have a fitted effect of over 50% in size
# Method in brief: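 Linked protease 5/30/60 nM final; cpds up to 1 mM final, ~15 min preinc. Substrate Ac-VKTGKR-AMC 30 microM final. RT, dark, 25 min; FI ex 355/em 460; normalized to no-enzyme/no-inhibitor ctrls.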
# [8] = tested on: Zika virus NS2B-NS3 protease (unlinked complex); assay: Primary screen GU Rhodamine qHTS for Zika virus inhibitors: Unlinked NS2B-NS3 protease assay (AID 1347159); conditions: Recombinant ZIKV NS2B-NS3 protease, Rhodamine110 substrate fluorescence; series mostly up to 107 µM; also: nearly all actives have a fitted effect of over 60% in size
# Method in brief: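 Noncovalent NS2B hydrophilic domain–NS3 protease domain complex (25 nM) preincubated 15 min at room temperature with compounds (up to 114 microM) in 10 mM Tris-HCl pH 8.0, 0.01% Tween 20; 1.5 microM Rhodamine110 substrate added, fluorescence change over 15 min fitted to Hill equation.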
# [9] = tested on: Zika virus NS2B-NS3 protease (linked construct); assay: Primary screen NINDS Rhodamine qHTS for Zika virus inhibitors (AID 1347160); conditions: purified NS2B-NS3 protease, Rhodamine110 substrate fluorescence; series mostly up to 57.1 µM; also: nearly all actives have a fitted effect of over 55% in size
# Method in brief: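 Purified linked NS2B-NS3 protease (NS2B hydrophilic domain joined to NS3 protease by flexible linker), 25 nM in 10 mM Tris-HCl pH 8.0, 0.01% Tween 20. Compounds titrated, 15 min preincubation at room temperature; 1.5 microM Rhodamine110 substrate, FITC fluorescence change over 15 min.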
compound,measurement,setting,value
CCCCCCCCc1ccc(-c2ccc(C(=O)O)cc2)cc1,Potency,[1],50.1 µM (active)
same,Potency,[2],11.9 µM (active)
same,Potency,[3],inactive
Nc1nc(OCC2CCCCC2)c2[nH]cnc2n1,Potency,[1],inactive
same,Potency,[2],inactive
Oc1cc(O)cc(/C=C/c2ccc(O)c(O)c2)c1,Potency,[1],35.5 µM (active)
same,Potency,[2],23.8 µM (active)
CC[C@H]1OC(=O)[C@H](C)C(O[C@H]2C[C@@](C)(OC)[C@@H](O)[C@H](C)O2)[C@H](C)[C@@H](OC2O[C@H](C)C[C@H](N(C)C)[C@H]2O)[C@](C)(O)C[C@@H](C)CN(C)[C@H](C)[C@@H](O)[C@]1(C)O (stereo not given in full),Potency,[1],inactive
same,Potency,[2],inactive
N#C/C(=C\c1ccc(O)c(O)c1)C(=O)c1ccc(O)c(O)c1,Potency,[1],31.6 µM (active)
same,Potency,[2],1.19 µM (active)
CC1(C)CCC=[N+]1[O-],Potency,[1],inactive
same,Potency,[2],inactive
NC(CCCP(=O)(O)O)C(=O)O (stereo not given),Potency,[1],inactive
same,Potency,[2],inactive
O=C(/C=C/c1ccc(O)cc1)c1ccc(O)cc1O,Potency,[1],44.7 µM (active)
same,Potency,[2],inactive
CCCCCCCCCCCCCCCCCCN(CCCCCCCCCCCCCCCCCC)CCCN(CCO)CCO,Potency,[1],inactive
same,Potency,[2],inactive
CCC(CO)Nc1nc(NCc2ccccc2)c2ncn(C(C)C)c2n1 (stereo not given),Potency,[1],inactive
same,Potency,[2],inactive
S=C(S)OC1CC2CC1C1CCCC21 (stereo not given),Potency,[1],inactive
same,Potency,[2],inactive
COCCOc1cc2nc[nH]c(=O)c2cc1OCCOC,Potency,[1],inactive
same,Potency,[2],inactive
CCCN(CC1CC1)c1nc(C)nc(Nc2c(Cl)cc(Cl)cc2Cl)c1Cl,Potency,[1],inactive
same,Potency,[2],inactive
same,Potency,[3],inactive
NO,Potency,[1],inactive
same,Potency,[2],inactive
CN(C)C(N)=NCCC[C@H](N)C(=O)O,Potency,[1],inactive
same,Potency,[2],inactive
CN1CCc2cccc3c2C1Cc1ccc(O)c(O)c1-3 (stereo not given),Potency,[1],20 µM (active)
same,Potency,[2],26.7 µM (active)
Cn1c(=O)c2[nH]c(-c3ccccc3)nc2n(C)c1=O,Potency,[1],79.4 µM (active)
same,Potency,[2],4.74 µM (active)
same,Potency,[4],21.5 µM (active)
O=C(CCSCc1ccco1)NNC(=O)N1Cc2ccccc2Oc2ccc(Cl)cc21,Potency,[1],inactive
same,Potency,[2],inactive
CN(C)CCC(c1ccc(Cl)cc1)c1ccccn1 (stereo not given),Potency,[1],inactive
same,Potency,[2],inactive
OCC1O[C@H](O)C(Cl)C(O)C1O (stereo not given in full),Potency,[1],inactive
same,Potency,[2],inactive
O=Nc1ccc2oc(=O)ccc2c1,Potency,[1],4.47 µM (active)
same,Potency,[2],inactive
O=C1NC(=O)/C(=C/c2ccc(-c3ccc(F)cc3O)o2)S1,Potency,[1],44.7 µM (active)
same,Potency,[2],21.2 µM (active)
same,Potency,[4],inactive
same,outcome,[5],inactive
same,Potency,[6],24.8 µM (active)
same,Potency,[7],63.1 µM (active)
CC(C)c1cccc(C(C)C)c1N1C(=O)c2ccc(O)cc2C1=O,Potency,[1],inactive
same,Potency,[2],inactive
CC1CN(S(=O)(=O)c2cccc3cnccc23)CCN1 (stereo not given),Potency,[1],inactive
same,Potency,[2],inactive
Nc1ccn([C@H]2O[C@H](CO)[C@@H](O)C2(F)F)c(=O)n1,Potency,[1],inactive
same,Potency,[2],inactive
Oc1ccccc1O,Potency,[1],44.7 µM (active)
same,Potency,[2],inactive
CC(C)(C=O)Cc1cc(C(C)(C)C)c(O)c(C(C)(C)C)c1,Potency,[1],inactive
same,Potency,[3],inactive
CNCC[C@H](Oc1ccc(C(F)(F)F)cc1)c1ccccc1,Potency,[1],inactive
same,Potency,[2],inactive
same,Potency,[3],inactive
N[C@H](CCCP(=O)(O)O)C(=O)O,Potency,[1],inactive
same,Potency,[2],inactive
same,Potency,[3],inactive
O=C(Nc1ccc2[nH]ncc2c1)C1CCC1,Potency,[1],inactive
same,Potency,[2],inactive
same,Potency,[8],inactive
same,Potency,[9],inactive
O=C1C(SCCO)=C(SCCO)C(=O)c2ccccc21,Potency,[1],inactive
same,Potency,[3],inactive
COc1ccccc1CNCCCCCCNCCCCCCCCNCCCCCCNCc1ccccc1OC,Potency,[1],35.5 µM (active)
same,Potency,[2],inactive
same,Potency,[3],inactive
O=C(O)CNC(=O)C(CS)Cc1ccccc1 (stereo not given),Potency,[1],inactive
same,Potency,[2],inactive
same,Potency,[3],inactive
NS(=O)(=O)C#Cc1ccccc1,Potency,[1],inactive
same,Potency,[2],inactive
same,Potency,[3],inactive
COc1cc2c(CCNC(C)=O)c[nH]c2cc1Cl,Potency,[1],inactive
same,Potency,[2],inactive
same,Potency,[3],inactive
C=CCc1cccc(/C=N/NC(=O)CN2CCN(Cc3ccccc3)CC2)c1O,Potency,[1],inactive
same,Potency,[3],inactive
CN(CCCOc1ccc(Cc2ccccc2)cc1)CCC(=O)O,Potency,[1],inactive
same,Potency,[2],inactive
same,Potency,[8],inactive
same,Potency,[9],inactive
CN1CC(=O)N/C1=N/C(=O)Nc1cccc(Cl)c1,Potency,[1],inactive
same,Potency,[2],inactive
same,Potency,[3],inactive
CC(C)NC[C@H](O)COc1cccc2[nH]ccc12,Potency,[1],inactive
same,Potency,[2],inactive
same,Potency,[3],inactive
NC[C@@H]1O[C@H](C23CC4CC(CC(C4)C2)C3)Cc2c1ccc(O)c2O,Potency,[1],50.1 µM (active)
same,Potency,[2],inactive
same,Potency,[3],inactive
CC(C)NCC(O)COc1cccc2ccccc12 (stereo not given),Potency,[1],inactive
same,Potency,[3],inactive
CN1[C@@H](CC(=O)c2ccccc2)CCC[C@H]1C[C@H](O)c1ccccc1,Potency,[1],inactive
same,Potency,[2],inactive
same,Potency,[3],inactive
